In PubChem BioAssay AID720522 (National Center for Advancing Translational Sciences (NCATS), 2013):
Screen size: about 1,400 compounds; about 60 (4%) were called active. Another 7% or so got no clear call; they are omitted. Calls come from the whole dose curve; as a rule, active = well fitted inhibition curve with a large enough effect; inconclusive = small, poorly fitted or top-dose-only effect; inactive = flat fitted curve, though single readings scatter. These entries were drawn from the full list.

molecular target: Luciferin 4-monooxygenase (Photinus pyralis) (UniProt P08659); experiment: Nrf2 qHTS screen for inhibitors: Purified Fluc Biochemical Counterscreen for Hit Validation; conditions: purified firefly luciferase, luminescence inhibition; series mostly up to 57.5 µM; activity change, negative = inhibition: at the top concentration; note: nearly all actives have a fitted effect of over 65% in size
Sequence (P08659 whole entry, looked up): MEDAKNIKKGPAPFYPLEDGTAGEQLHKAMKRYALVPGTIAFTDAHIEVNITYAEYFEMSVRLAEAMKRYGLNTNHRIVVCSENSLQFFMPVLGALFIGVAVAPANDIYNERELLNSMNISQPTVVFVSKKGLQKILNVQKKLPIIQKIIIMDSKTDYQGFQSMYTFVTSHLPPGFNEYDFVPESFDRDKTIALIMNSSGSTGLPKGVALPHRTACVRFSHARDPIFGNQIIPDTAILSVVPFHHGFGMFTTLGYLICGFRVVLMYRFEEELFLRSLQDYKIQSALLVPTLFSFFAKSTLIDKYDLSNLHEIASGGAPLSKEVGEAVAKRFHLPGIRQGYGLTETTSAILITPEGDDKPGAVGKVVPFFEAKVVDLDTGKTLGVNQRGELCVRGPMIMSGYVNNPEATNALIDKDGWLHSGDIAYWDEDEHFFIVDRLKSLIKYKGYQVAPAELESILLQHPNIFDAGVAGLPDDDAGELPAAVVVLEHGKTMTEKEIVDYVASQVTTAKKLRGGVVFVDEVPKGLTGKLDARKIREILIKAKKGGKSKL
Source text: Nrf2 is a transcription factor that maintains cellular redox homoestasis and protects cells from xenobiotics. Nrf2 binds to the antioxidant response element (ARE) to induce gene expression of a broad spectrum of genes that encode for antioxidants. […] Finding a small molecule that act as an inhibitor of Nrf2 function would represent a novel therapeutic target that could lead to improvement in survival of patients undergoing chemo- and/or radio- therapy.
A biochemical assay in 1536 well format was developed and utilized to remove compounds that inhibit the luciferase reporter (Fluc) rather than the Nrf2 enzyme. Inhibition of this assay = false positive inhibition of Nrf2.
NIH Chemical Genomics Center [NCGC]
NIH Molecular Libraries Probe Centers Network [MLPCN]
Assay Submitter (PI): Shyam Biswal, Johns Hopkins University
[1] Shibata T., et al., Genetic alteration of Keap1 confers constitutive Nrf2 activation and resistance to chemotherapy in gallbladder cancer. Gastroenterology, 2008.
[2] Sjoblom T., et al., The consensus coding sequences of human breast and colorectal cancers. Science, 2006.
Three microliter of substrate solution containing 50mM Tris acetate, 13.3 mM Mg-acetate, 0.01mM ATP, 0.01% Tween, 0.05% BSA and 0.01mM D-Luciferin (Sigma, #L9504) was dispensed into 1536 well white solid bottom assay plate (Greiner Bio, #789173-F). Twenty-three nanoliter of compounds dissolved in DMSO at different concentrations was added to the plate using a Kalypsys 1536-pin tool. Then 1 uL of firefly luciferase reagent containing 50mM Tris-acetate and 0.04uM P. pyralis luciferase (Sigma, #L9506) was added. The final DMSO concentration was maintained at 0.56%. Luminescence signal was acquired using the PerkinElmer Viewlux plate reader after incubation at room temperature for 10 minutes.
% is set by controls: 0 for no effect and ±100 for the full control effect; potency is the fitted concentration of half-maximal effect.

Compound	activity change, negative = inhibition	Potency
O=C(CCC(=O)N1CCN(S(=O)(=O)c2ccc(Cl)cc2)CC1)NCc1cccc(C(F)(F)F)c1	2.67% (inactive)	
CCCCNc1nc2c(c(=O)n(C)c(=O)n2C)n1Cc1cccc(OC)c1	2.33% (inactive)	
CN(C)c1ccc(/C=C/c2sc3ccccc3[n+]2CCCCBr)cc1	2.47% (inactive)	
O/N=C(\C[n+]1ccccc1)c1ccc(Br)cc1	-0.184% (inactive)	
CCCOc1ccc(Cc2c(Cl)nc(SC)nc2NC)cc1	-1.64% (inactive)	
O=C1C=C(c2ccnc3cc(Cl)ccc23)C[C@@H](c2ccc3c(c2)OCO3)C1	-0.462% (inactive)	
COc1ccc(OC)c(Cc2cnc3nc(N)nc(N)c3c2C)c1	-2.63% (inactive)	
CC(=O)N1c2ccc(S(=O)(=O)N3CCCC(C(=O)NCc4ccc(Cl)cc4)C3)cc2CC1C (stereo not given)	-0.0313% (inactive)	
Cc1oc2c(F)c(F)c(F)c(F)c2c1S(=O)(=O)Nc1cccc(C(F)(F)F)c1	-1.25% (inactive)	
CC1(C)O[C@@H]2CC3C4C[C@H](F)C5=CC(=O)C=CC5(C)C4C(O)CC3(C)[C@]2(C(=O)CO)O1 (stereo not given in full)	-1.87% (inactive)	
COc1cccc(-c2nc(CS(=O)(=O)CC(=O)N3CCN(c4cc(C)ccc4C)CC3)c(C)o2)c1	-16.5% (inactive)	
Cc1ccc(NS(=O)(=O)c2cccs2)cc1S(=O)(=O)N1CCCCCC1	-0.678% (inactive)	
CCCCCCCCn1c2c(c(=N)c3c1CCC3)CCCC2	1.69% (inactive)	
CC(=O)N1c2ccc(S(=O)(=O)N3CCCC(C(=O)Nc4cccc(Cl)c4)C3)cc2CC1C (stereo not given)	2.21% (inactive)	
Cc1c(Cl)cccc1NC(=O)Cn1cc(C(=O)c2cccs2)c2ccccc21	-11.4% (inactive)	
COc1ccc(CC(=O)Nc2nc(-c3ccc(F)c(F)c3)cs2)cc1OC	-1.67% (inactive)	
O=C(CC(O)(C(F)(F)F)C(F)(F)F)Nc1ccc(Cl)c(Cl)c1	1.69% (inactive)	
CCOc1ccc(S(=O)(=O)N2CCCCC2)cc1NC(=O)CN1CCCC1c1cccs1 (stereo not given)	-0.627% (inactive)	
Cc1nc(N2CCOCC2)c2c(C)c(C(=O)Nc3ccc(C(F)(F)F)cc3)sc2n1	-11.7% (inactive)	
CC(C)Cn1c(N)c(C(=O)COC(=O)CN2C(=O)C3CC=CCC3C2=O)c(=O)n(C)c1=O (stereo not given)	0.523% (inactive)	

Compound	activity change, negative = inhibition	Potency
CCCOc1ccc(C(=O)Nc2ccc3oc(-c4cccc(Cl)c4Cl)nc3c2)cc1	0.869% (inactive)	
CC1CCCN(S(=O)(=O)c2ccc(C(=O)Nc3nnc(-c4ccncc4)o3)cc2)C1 (stereo not given)	2.31% (inactive)	
COc1cccc(-c2nnc(NC(=O)c3ccc(S(=O)(=O)N(CC(C)C)CC(C)C)cc3)o2)c1	-0.563% (inactive)	
COCCn1c(SCC(=O)Nc2ccccc2F)nc2c(c1=O)SCC2	-0.508% (inactive)	
CC(=O)N1CCCc2cc(S(=O)(=O)N3CCCC(C(=O)N4CCN(c5cccc(Cl)c5)CC4)C3)ccc21 (stereo not given)	-0.273% (inactive)	
Cc1ccc(NC(=O)C2CC(=O)N(c3ccc4c(c3)OCCO4)C2)cc1S(=O)(=O)N1CCCCCC1 (stereo not given)	-12.3% (inactive)	
COc1ccc(CCNC(=O)c2ccc(CS(=O)(=O)c3ccc(Br)cc3)o2)cc1OC	-8.22% (inactive)	
O=C(Nc1ccncc1)c1c(F)cccc1F	0.655% (inactive)	
CN(Cc1cccnc1)C(=O)c1cc(COc2ccc3ncccc3c2)on1	-3.7% (inactive)	
COc1ccc(C(=O)C[n+]2ccc(N)c(C)c2C)cc1	-0.956% (inactive)	
CCOC(=O)c1cnc(-n2nc(C)cc2C)nc1NNc1cc(C)nc(-c2ccccc2)n1	4.06% (inactive)	
CC(=O)Nc1ccc(Nc2c3ccccc3nc3ccccc23)cc1	-10.2% (inactive)	
Cc1cc(C)c(-c2csc(NC(=O)CCCc3nc4ccccc4c(=O)[nH]3)n2)c(C)c1	1.65% (inactive)	
Cc1ccc(S(=O)(=O)N2C[C@@H]3CCCC[C@@H]3[C@@H](C)[C@H]2c2cn(Cc3ccccc3)c3ccc(F)cc23)cc1	2% (inactive)	
CCNS(=O)(=O)c1ccc(CCC(=O)N2CCN(c3cc(Cl)ccc3C)CC2)cc1	2.95% (inactive)	
OCCCNc1nccc(-c2cc(Nc3cccc(Cl)c3)ncn2)n1	-22.4% (inactive)	
C[n+]1ccc(/C=C/c2c[nH]c3ccccc23)cc1	2.78% (inactive)	
O=C(OCCOc1ccccc1Cl)c1cc(S(=O)(=O)N2CCCCC2)ccc1N1CCOCC1	2.03% (inactive)	
Cn1nccc1C(=O)NC1CCCc2c1cnn2-c1ccc(F)cc1F (stereo not given)	2.08% (inactive)	
CC(=NNC(=S)N1CCCCCC1)c1ccccn1		12 µM (active)

Compound	activity change, negative = inhibition	Potency
Cc1cc(C)cc(NS(=O)(=O)c2ccc(Oc3ncc(C(F)(F)F)cc3Cl)cc2)c1	1.28% (inactive)	
C=CCC1(CC=C)CCCN1C(=O)c1cc(COc2ccc(-n3cncn3)cc2)on1	0.848% (inactive)	
COc1ccc(N2CCN(C(=O)CSCc3nc(-c4ccccc4Cl)oc3C)CC2)cc1	0.323% (inactive)	
CC1(C)CC(N2CCN(C(c3ccccc3)c3ccccc3)CC2)=CC(=[N+]2CCCCC2)C1	-16% (inactive)	
O=c1[nH]c(SCc2cccc(F)c2)nc2ccccc12	-12.6% (inactive)	
CC[C@H]1CN2CCc3cc(OC)c(OC)cc3[C@@H]2C[C@@H]1C[C@H]1NCCc2cc(OC)c(OC)cc21	0.375% (inactive)	
CC(=O)OC(C)C[N+](C)(C)C (stereo not given)	-2.04% (inactive)	
O=C(CSc1nnc2c(n1)[nH]c1ccccc12)NC1CCCCC1	-1.71% (inactive)	
Cc1csc[n+]1CCC1CCCCC1	-0.381% (inactive)	
Cc1cc(C(=O)NC2CCCc3c2cnn3-c2cccc(C)c2C)c(C)o1 (stereo not given)	-15.8% (inactive)	
N#CC(C#N)=CN=c1ccn(Cc2ccc(Cl)cc2Cl)cc1	-2.69% (inactive)	
CCC(C)N1C(=O)S/C(=C/c2ccc(Sc3nc4ccccc4[nH]3)o2)C1=O (stereo not given)	-3.17% (inactive)	
Cc1cccc(N2CCN(C(=O)CCS(=O)(=O)c3ccc4c(c3)NC(=O)C(C)S4)CC2)c1C (stereo not given)	2.31% (inactive)	
CNC(=O)c1cccc2nc3ccccc3nc12	1.57% (inactive)	
O=C(Nc1ccc(Br)cn1)C1CCN(S(=O)(=O)c2cccs2)CC1	1.61% (inactive)	
Cc1ccc(S(=O)(=O)N2CCN(c3ncnc4ccccc34)CC2)cc1		inactive
CCCN(c1ccc(C(C)C)cc1)S(=O)(=O)c1c(C)[nH]c(=O)[nH]c1=O	-1.53% (inactive)	
CC1CCN(S(=O)(=O)c2ccc(NC(=O)C3CC(=O)N(c4ccccc4)C3)cc2)CC1 (stereo not given)	-0.62% (inactive)	
O=C(CN1C(=O)c2ccccc2S1(=O)=O)N1CCc2ccccc21		4.26 µM (active)
COc1ccc(CCNc2cc(N3CCN(C(=O)c4ccccc4OC)CC3)ccc2[N+](=O)[O-])cc1OC	-10.5% (inactive)	
